These results are taken from PubChem BioAssay (NCATS).

Records with an inconclusive call do not appear. Active and inactive are the calls of the source. Calls come from the whole dose curve; as a rule, active = well fitted curve in the direction sought with a large enough effect; inconclusive = small, poorly fitted or top-dose-only effect, or another doubt; inactive = no such curve, though single readings can be large; an effect the other way counts as inactive or inconclusive.

One experiment concerns the target Furin (Homo sapiens) (UniProt P09958). The experiment can be described thus: Furin counterscreen qHTS for Zika virus inhibitors (AID 1347149). Note: nearly all actives have a fitted effect of over 70% in size. Note: potency is the fitted concentration of half-maximal effect. The conditions noted are these: furin enzymatic counterscreen, fluorogenic substrate; series mostly up to 114 µM. In short, it runs like this: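 Fluorogenic cleavage of BOC-RVRR-AMC (2 microM final, Km ~15 µM) was monitored (ex 340, em 450 nm) at 37C after 15 min RT preincubation of 5 nM furin with compounds in HEPES pH 7.0 buffer with CaCl2 and Triton X-100. Percent inhibition was fitted to a 4-parameter Hill curve.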

Experiment [1] concerns Zika virus NS2B-NS3 protease (linked construct). The experiment can be described thus: Confirmatory screen NINDS AMC qHTS for Zika virus inhibitors (AID 1347152). Note: nearly all actives have a fitted effect of over 70% in size. Note: potency is the fitted concentration of half-maximal effect. The settings on record: Purified linked NS2B-NS3, AMC substrate fluorescence; series mostly up to 56.6 µM. In short, it runs like this:
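Concentration-response confirmation used the NINDS linked protease (NS2B hydrophilic domain joined to NS3 protease domain), 1 nM, with a 15-min compound preincubation. Substrate, Nle-KRR-AMC at 10 microM, was read by UV fluorescence before and after 15 min.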

The nature of experiment [2]: Confirmatory screen GU Rhodamine qHTS for Zika virus inhibitors qHTS (AID 1347157). Note: nearly all actives have a fitted effect of over 70% in size. Note: potency is the fitted concentration of half-maximal effect. The settings on record: purified enzyme assay, Rhodamine110 substrate fluorescence, 15 min; series mostly up to 114 µM. In short, it runs like this: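 Noncovalent NS2B hydrophilic domain/NS3 protease complex (25 nM final) in 10 mM Tris-HCl pH 8.0, 0.01% Tween 20, preincubated 15 min with compounds (up to 114 microM), then 1.5 microM Rhodamine110 substrate. Fluorescence change over 15 min fitted to 4-parameter Hill.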

In experiment [3] the test system is Zika virus NS2B-NS3 protease (unlinked complex). Briefly: Primary screen GU Rhodamine qHTS for Zika virus inhibitors: Unlinked NS2B-NS3 protease assay (AID 1347159). Note: nearly all actives have a fitted effect of over 60% in size. Note: potency is the fitted concentration of half-maximal effect. The conditions noted are these: Recombinant ZIKV NS2B-NS3 protease, Rhodamine110 substrate fluorescence; series mostly up to 107 µM. In short, it runs like this: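 Compounds, tested up to 114 microM, were incubated for 15 minutes with 25 nM unlinked NS2B-NS3 protease at pH 8.0. Cleavage of 1.5 microM Rhodamine110 substrate was then followed by fluorescence for 15 minutes.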

Experiment [4] has as its system Zika virus NS2B-NS3 protease (linked construct). Briefly: Primary screen NINDS Rhodamine qHTS for Zika virus inhibitors (AID 1347160). Note: nearly all actives have a fitted effect of over 55% in size. Note: potency is the fitted concentration of half-maximal effect. The conditions noted are these: purified NS2B-NS3 protease, Rhodamine110 substrate fluorescence; series mostly up to 57.1 µM. In short, it runs like this: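 Percent inhibition, normalized to uninhibited and enzyme-free controls, is fitted to a 4-parameter Hill equation. Fluorescence change comes from a 15-min cleavage of 1.5 microM bis-peptide Rhodamine110 substrate by 25 nM linked NS2B-NS3 at room temperature.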

Experiment [5] is described as follows: Confirmatory screen NINDS Rhodamine qHTS for Zika virus inhibitors (AID 1347161). Note: nearly all actives have a fitted effect of over 60% in size. Note: potency is the fitted concentration of half-maximal effect. The conditions noted are these: purified enzyme assay, Rhodamine110 substrate fluorescence, 15 min; series mostly up to 114 µM. In short, it runs like this: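 Each compound, titrated, sat 15 min with 25 nM linked protease before 1.5 microM Rhodamine110 substrate went in. Fluorescence gain over the next 15 min, in pH 8.0 Tris with Tween 20, gave Hill-fitted curves.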

For experiment [6], the system named is Zika virus NS2B-NS3 protease (linked). Briefly: 384 well plate NINDS AMC confirmatory qHTS for Zika virus inhibitors (AID 1347163). Note: nearly all actives have a fitted effect of over 50% in size. Note: potency is the fitted concentration of half-maximal effect. The conditions noted are these: Recombinant NS2B-NS3 protease, Ac-VKTGKR-AMC fluorescence; series mostly up to 100 µM. In short, it runs like this: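 Linked protease 5/30/60 nM final; cpds up to 1 mM final, ~15 min preinc. Substrate Ac-VKTGKR-AMC 30 microM final. RT, dark, 25 min; FI ex 355/em 460; normalized to no-enzyme/no-inhibitor ctrls.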

Experiment [7] concerns Zika virus NS2B-NS3 protease (linked construct). Briefly: 384 well plate NINDS Rhodamine confirmatory qHTS for Zika virus inhibitors (AID 1347164). Note: nearly all actives have a fitted effect of over 65% in size. Note: potency is the fitted concentration of half-maximal effect. The settings on record: rhodamine-110 peptide substrate fluorescence; series mostly up to 100 µM. In short, it runs like this:
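Cleavage of Ac-LKRR-Rhodamine 110 (10 microM final) by linked protease (final 5, 30 or 60 nM) was followed as fluorescence at 485/538 nm after 25 min, room temperature, dark. Compounds preincubated ~15 min.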

Experiment [8] has as its system Zika virus NS2B-NS3 protease. The experiment can be described thus: Primary screen GU AMC qHTS for Zika virus inhibitors (AID 1347154). Note: nearly all actives have a fitted effect of over 70% in size. The conditions noted are these: Zika NS2B-NS3 unlinked protease, AMC fluorogenic substrate; series mostly up to 54.1 µM. In short, it runs like this: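 Unlinked Zika NS2B hydrophilic domain–NS3 protease complex at 25 nM in 10 mM Tris-HCl pH 8.0, 0.01% Tween 20, with an AMC peptide substrate. Fluorescence change (340/450 nm) over 15 min at room temperature, normalized to controls, fitted to 4-parameter Hill.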

The nature of experiment [9]: ZIKV-mCherry secondary qHTS for Zika virus inhibitors (AID 1347158). Note: top concentration of the series differs between compounds. The conditions noted are these: Vero cells, ZIKV-mCherry infection imaging, 48-72 h; series mostly up to 49.2 µM. In short, it runs like this: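 Vero cells, 5,000/well, plated overnight at 37 °C, then compound added and infected with recombinant ZIKV-mCherry at MOI 1 for 48-72 h. PFA-fixed, Hoechst nuclear stain, high-content imaging; cells with mCherry intensity above 450 RFU scored infected, reported as percent infection.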

Experiment [10] can be described thus: qHTS of pediatric cancer cell lines to identify multiple opportunities for drug repurposing: Primary screen for LAN-5 cells (AID 1347100). The settings on record: LAN-5 neuroblastoma viability, CellTiter-Glo luminescence, 48 h; series mostly up to 46 µM. In short, it runs like this: (§1)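 Viability after 48 h compound treatment at 37C, 500-1,000 cells/well, read as ATP luminescence with CellTiter-Glo. Primary screens used 11-point (MIPE, 0.78 nM-46 µM) or 8-point (NPC, 0.59 nM-46 µM) final concentrations; follow-up screens used 11-point dilutions.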

Experiment [11] is described as follows: qHTS of pediatric cancer cell lines to identify multiple opportunities for drug repurposing: Primary screen for BT-12 cells (AID 1347101). Note: nearly all actives have a fitted effect of over 25% in size. The conditions noted are these: BT-12 viability, CellTiter-Glo luminescence, 48 h; series mostly up to 57.3 µM. In short, it runs like this:
(§2)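 Cells (500-1,000/well) rested 5 h, then received compounds for 48 h; metabolically active cells were measured by CellTiter-Glo luminescence. Final concentrations spanned up to 46 µM (MIPE, 11-point) or 0.59 nM-46 µM (NPC, 8-point) in primary screens, 11-point in follow-ups.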

Experiment [12] can be described thus: qHTS of pediatric cancer cell lines to identify multiple opportunities for drug repurposing: Primary screen for Rh18 cells (AID 1347102). Note: nearly all actives have a fitted effect of over 65% in size. The settings on record: Rh18 rhabdomyosarcoma viability, CellTiter-Glo luminescence, 48 h; series mostly up to 46 µM. In short, it runs like this:
as §1

Experiment [13] in a line: qHTS of pediatric cancer cell lines to identify multiple opportunities for drug repurposing: Primary screen for OHS-50 cells (AID 1347103). Note: nearly all actives have a fitted effect of over 40% in size. The conditions noted are these: OHS-50 osteosarcoma viability, CellTiter-Glo luminescence, 48 h; series mostly up to 57.3 µM. In short, it runs like this: as §2
Experiment [14] is described as follows: qHTS of pediatric cancer cell lines to identify multiple opportunities for drug repurposing: Primary screen for RD cells (AID 1347104). Note: nearly all actives have a fitted effect of over 55% in size. The settings on record: RD rhabdomyosarcoma viability, CellTiter-Glo luminescence, 48 h; series mostly up to 46 µM. In short, it runs like this: (§3)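 Primary screen of approved and investigational compounds on cells in growth media at 37 degrees C, 5% CO2. MIPE set at 11-point and NPC set at 8-point dilutions; viability scored by ATP-based luminescence at 48 hours.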

A short description of experiment [15]: qHTS of pediatric cancer cell lines to identify multiple opportunities for drug repurposing: Primary screen for MG 63 (6-TG R) cells (AID 1347105). Note: nearly all actives have a fitted effect of over 50% in size. The conditions noted are these: MG 63 (6-TG R) viability, CellTiter-Glo, 48 h; series mostly up to 46 µM. In short, it runs like this: as §3
Experiment [16] is described as follows: qHTS of pediatric cancer cell lines to identify multiple opportunities for drug repurposing: Primary screen for control Hh wild type fibroblast cells (AID 1347106).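 Note: a drop in luminescence marks cytotoxicity and a rise apparent proliferation; nearly all actives have a fitted effect of over 55% in size.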 The conditions noted are these: Hh wild-type fibroblast viability, CellTiter-Glo luminescence, 48 h; series mostly up to 46 µM. In short, it runs like this:
as §1

The nature of experiment [17]: qHTS of pediatric cancer cell lines to identify multiple opportunities for drug repurposing: Primary screen for Rh30 cells (AID 1347107). Note: nearly all actives have a fitted effect of over 75% in size. The settings on record: Rh30 rhabdomyosarcoma viability, CellTiter-Glo luminescence, 48 h; series mostly up to 46 µM. In short, it runs like this: as §1
Experiment [18] can be described thus: qHTS of pediatric cancer cell lines to identify multiple opportunities for drug repurposing: Primary screen for Rh41 cells (AID 1347108). The settings on record: Rh41 rhabdomyosarcoma viability, CellTiter-Glo luminescence, 48 h; series mostly up to 46 µM. In short, it runs like this: as §3

Sequence of Furin (Homo sapiens) (P09958 whole entry, looked up): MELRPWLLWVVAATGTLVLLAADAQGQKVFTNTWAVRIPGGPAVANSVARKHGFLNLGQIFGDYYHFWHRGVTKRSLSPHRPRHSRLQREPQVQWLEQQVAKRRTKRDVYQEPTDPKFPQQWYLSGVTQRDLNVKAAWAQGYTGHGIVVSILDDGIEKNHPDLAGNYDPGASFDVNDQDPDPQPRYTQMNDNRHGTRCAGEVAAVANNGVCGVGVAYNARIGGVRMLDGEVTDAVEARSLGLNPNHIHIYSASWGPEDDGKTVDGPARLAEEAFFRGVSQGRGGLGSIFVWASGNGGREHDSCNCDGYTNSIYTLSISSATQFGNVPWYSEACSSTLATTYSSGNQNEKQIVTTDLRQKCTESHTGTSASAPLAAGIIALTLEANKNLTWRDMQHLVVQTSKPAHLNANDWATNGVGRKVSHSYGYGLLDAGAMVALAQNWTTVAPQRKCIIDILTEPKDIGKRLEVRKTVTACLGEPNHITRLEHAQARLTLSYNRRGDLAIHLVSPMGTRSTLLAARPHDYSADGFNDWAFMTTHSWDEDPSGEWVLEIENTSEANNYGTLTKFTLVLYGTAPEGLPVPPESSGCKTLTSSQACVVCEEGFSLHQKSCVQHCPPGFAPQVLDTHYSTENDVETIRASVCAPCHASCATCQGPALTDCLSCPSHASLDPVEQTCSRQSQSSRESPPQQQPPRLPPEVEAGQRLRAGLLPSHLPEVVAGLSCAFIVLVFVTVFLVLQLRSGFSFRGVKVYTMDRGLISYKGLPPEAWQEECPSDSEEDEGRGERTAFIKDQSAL

As for `CC1=C(C(=O)OCc2ccccc2)C(c2ccc(-c3ccccc3)cc2)NC(=O)N1CCCCCC(=O)O` (stereo not given), the Potency in the experiment with Furin (Homo sapiens) is 39.3 µM (active); in [1], 22.1 µM (active); in experiment [2], 2.48 µM (active); in experiment [3], 3.16 µM (active); in experiment [4], 7.94 µM (active); in [5] it was 2.48 µM (active). Moreover, the Potency in [6] is 3.55 µM (active); in [7], 0.631 µM (active).
Consider `O=C(O)c1ccccc1NC(=O)N1CCC(c2ccccc2C(F)(F)F)CC1`, for which the Potency in experiment [3] is 22.4 µM (active).
With `C=CC/C=C\C/C=C\CCCCCCCc1cccc(O)c1C(=O)O`, the Potency in experiment [1] was 10.9 µM (active); in experiment [2], 4.32 µM (active); in [3], 8.91 µM (active); in [4], 3.98 µM (active); in experiment [5], 2.73 µM (active); in [6] it was 44.7 µM (active). Further, the Potency result in experiment [7] is “inactive”.
With `COc1ccc(C(=O)n2c(C)c(Cc3cccc(O[C@@H](C)C(=O)O)c3)c3cc(OC(F)(F)F)ccc32)cc1`, the Potency is 49.4 µM (active) in the experiment with Furin (Homo sapiens); 17.5 µM (active) in experiment [1]; 2.78 µM (active) in experiment [2]; 3.16 µM (active) in [3]; 1.11 µM (active) in experiment [5]; 12.6 µM (active) in [6]. Besides, the Potency result in [7] was “inactive”.
`C#CCN(Cc1cc2c(=O)[nH]c(C)nc2cc1Br)c1ccc(C(=O)NCc2cccnc2)cc1`: the figures for the Potency in experiment [2], in experiment [3] and in experiment [5] were 44.1 µM (active), 39.8 µM (active) and 31.2 µM (active), respectively. In experiment [4], the Potency result was “inactive”.
Turning to `Nc1nccn2c(C3CCC(C(=O)O)CC3)nc(-c3cc4cccc(Cl)c4[nH]3)c12` (stereo not given), the Potency in experiment [3] was 25.1 µM (active).
Consider `CC(=O)O[C@H]1C(=O)[C@@]2(C)[C@H]([C@H](OC(=O)c3ccccc3)[C@]3(O)C[C@H](OC(=O)[C@H](O)[C@@H](NC(=O)c4ccccc4)c4ccccc4)C(C)=C1C3(C)C)[C@]1(OC(C)=O)CO[C@@H]1C[C@@H]2O`, for which the Potency result in [8], in experiment [3] and in [4] was “inactive” throughout.
With `COc1ccc(C(=O)C2CCN(CC(=O)N(Cc3nc4c(c(=O)[nH]3)COCC4)CC3CC3)CC2)cc1`, the Potency entry in experiment [2], in experiment [3] and in experiment [5] was “inactive” in each case.
Take `O=C(O)Cc1ccc2oc(-c3ccc(NC(=O)/C=C/c4ccc(Br)cc4)c(F)c3)nc2c1`: the Potency in the experiment with Furin (Homo sapiens) was 55.5 µM (active); in experiment [1], 15.6 µM (active); in experiment [2] it was 3.12 µM (active); in experiment [3] it was 3.16 µM (active); in experiment [4] it was 3.16 µM (active); in experiment [5], 2.21 µM (active). The Potency result in experiment [9], in experiment [6] and in experiment [7] was “inactive” in each case.
With `COc1cc(O)c([C@@H](CC(=O)N2CC(C)CC(C)C2)c2ccc3c(c2)OCO3)c(OC)c1` (stereo not given in full), in [3], the Potency result was “inactive”.
Turning to `CCOCCOC(=O)/C=C/c1ccc(OC)cc1`, in [10], the Potency result was “inactive”. The call in [11], in experiment [12], in experiment [13], in experiment [14], in [15] and in experiment [16] was inactive. For the same molecule, the call in [17] and in experiment [18] was inactive.
For the molecule `N#CC(c1ccnc(OCc2ccc(CN3CCOCC3)cc2)n1)c1nc2ccccc2s1` (stereo not given), the Potency entry (with Furin (Homo sapiens); in experiment [1]) was “inactive” each time. The Potency in experiment [2] is 31.2 µM (active); in [3] it was 3.98 µM (active); in [4] it was 7.94 µM (active); in [5] it was 31.2 µM (active); in [7], 5.01 µM (active).
